Compound activity deposited in PubChem by National Center for Advancing Translational Sciences (NCATS).
In the library only some 1% were active in any assay of this set; here they are far more common.
GALK inhibitor: blocks human galactokinase activity; Potency, µM (series often up to 57.5 µM), inactives show top-dose activity change, negative = inhibition, hits mostly inhibitors; 0.007% of 270,000 active; Purified GALK, Kinase-Glo residual ATP luminescence; AID 1868
Target sequence (P51570 whole entry, looked up): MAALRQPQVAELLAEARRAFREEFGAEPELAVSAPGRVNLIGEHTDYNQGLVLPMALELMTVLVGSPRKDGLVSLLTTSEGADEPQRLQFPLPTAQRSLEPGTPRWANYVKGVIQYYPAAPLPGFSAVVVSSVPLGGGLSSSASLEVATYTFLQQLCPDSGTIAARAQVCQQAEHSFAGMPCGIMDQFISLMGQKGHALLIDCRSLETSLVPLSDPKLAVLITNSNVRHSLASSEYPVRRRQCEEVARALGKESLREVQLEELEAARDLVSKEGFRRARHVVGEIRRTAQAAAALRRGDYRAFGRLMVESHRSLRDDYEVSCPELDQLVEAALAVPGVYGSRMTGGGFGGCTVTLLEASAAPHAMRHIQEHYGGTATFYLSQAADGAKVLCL
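Quantitative HTS: GALK 5 nM, ATP 35 uM, galactose 100 uM, 1 h room temperature, then luciferase-based ATP detection.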
RGS4 inh: blocks human RGS4-accelerated GTP hydrolysis; Potency, µM (top dose mostly 114 µM), for the others: at the top dose activity change, negative = inhibition, actives largely listed as inhibitors; P49798; Transcreener GDP fluorescence polarization, RGS4-accelerated GTP hydrolysis; 0.039% of 390,000 active; note: nearly all actives have a fitted effect of over 75% in size
Target sequence (P49798 whole entry, looked up): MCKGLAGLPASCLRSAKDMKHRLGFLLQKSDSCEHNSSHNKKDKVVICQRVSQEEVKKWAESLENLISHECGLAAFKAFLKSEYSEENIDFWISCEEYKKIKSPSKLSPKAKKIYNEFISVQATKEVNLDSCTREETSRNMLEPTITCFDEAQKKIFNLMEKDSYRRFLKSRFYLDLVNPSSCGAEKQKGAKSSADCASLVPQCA
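MLSMR compounds (23 nl, pin-transferred) preincubated 10 min at room temperature with a 500nM (2x) first reagent, then RGS4 at 900nM (2x) plus Transcreener GDP mix added; fluorescence polarization (620/688 nm) read before and after 90 min at 30 °C.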
Eya2 inh: inhibitors of human Eya2 phosphatase activity. O00167. recombinant Eya2, OMFP fluorescence dephosphorylation (OMFP is methylfluorescein phosphate). Potency, µM (top dose mostly 76.9 µM), for the others: at the top dose activity, negative = inhibition, most hits filed as inhibitors. 0.006% of 330,000 active
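Eya2 protein (added as 0.2 uM solution) was preincubated with compound for 10 min at ambient temperature in 50 mM HEPES pH 7.5, 50 mM NaCl, 5 uM MgCl2, 0.05% BSA, 1 mM DTT. OMFP (added at 50 uM) then reacted 10 min; fluorescence read at 485/525 nm.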
USP2a block: blocks human ubiquitin-specific protease USP2a; 0.01% of 330,000 active; USP2 core, Ub-CHOP2 coupled fluorogenic reporter, 485/531; Potency, µM (top dose mostly 38.3 µM), inactives show at the top dose activity change, negative = inhibition, most hits filed as inhibitors;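 note: plate controls were DMSO wells for no effect and full inhibition by NEM control for full effect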
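USP2 core (10nM final) preincubated 30min RT with compound in 20mM Tris-HCl pH 8.0, 2mM CaCl2, 2mM beta-mercaptoethanol, 0.05% CHAPS; 25nM Ub-CHOP2 plus 25nM reporter substrate added, fluorescence (Ex485/Em531) read after 60min.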
rTrxR1 inhibitor: inhibitors of rat thioredoxin reductase 1; recombinant rTrxR1, NADPH fluorescence consumption, selenite substrate; AID 588453; O89049; Potency, µM (titrated, usually from 114 µM), for inactives: at the top dose activity change, negative = inhibition, most hits filed as inhibitors; 1% of 390,000 active; note: nearly all actives have a fitted effect of over 65% in size
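Rat TrxR1 (90 nM in the dispensed reagent) was pre-reduced with 400 uM NADPH for 5 min at room temperature, then incubated with compound for 15 min. After 400 uM selenite was added, NADPH fluorescence (Ex 340/Em 450 nm) was followed for 8 min.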
TrxR1 substrate: substrates of rat thioredoxin reductase 1; O89049; purified TrxR1 substrate turnover, NADPH consumption readout; Potency, µM (series often up to 114 µM), without a hit: at the top dose activity change, negative = substrate turnover; 0.01% of 390,000 active; AID 588456; note: nearly all actives have a fitted effect of over 50% in size
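Rat TrxR1, dispensed at 90 nM, was prereduced with 400 uM NADPH (final) for 5 min at ~22 deg C, then incubated with compound 15 min before 400 uM selenite. A first-read NADPH fluorescence drop versus no-compound background flagged substrates.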
An asterisk follows results filed as active; i = inactive; ? = inconclusive; / = no result shown; ! = repeats disagree; [ ] = another dose, or the depositor's remark. Calls come from the whole dose curve; as a rule, active = well fitted curve in the direction sought with a large enough effect; inconclusive = small, poorly fitted or top-dose-only effect, or another doubt; inactive = no such curve, though single readings can be large; an effect the other way counts as inactive or inconclusive. Unless noted, % is set by controls: 0 for no effect and ±100 for the full control effect; potency is the fitted concentration of half-maximal effect.

SMILES	GALK inhibitor	RGS4 inh	Eya2 inh	USP2a block	rTrxR1 inhibitor	TrxR1 substrate
COc1ccccc1/C=C/c1cncc(/C=C/c2ccccc2OC)c1	/	/	/	/	7%	-5%
CCCCCCNC(=O)c1cc(-c2ccco2)nc2ccccc12	-2%	?	-29%	-17%	3.5µM*	104%
Cc1ccccc1C(=O)N/N=C/c1ccc(Sc2ccccn2)o1	2%	6%	/	2%	?	-15%
Nc1ccc(-c2nc3ncccc3o2)c(O)c1	2%	30%	-3%	-1%	89µM*	213%
CC(=O)N(CCC(c1ccccc1)c1ccco1)Cc1cccs1 (stereo not drawn)	/	?	-26%	?	25µM*	-1%
Clc1ccc(-c2nc3sccn3c2/C=N/OCc2ccc(Cl)c(Cl)c2)cc1	/	3µM*	/	/	/	/
Fc1ccc(C2=CC(c3ccco3)n3ncnc3N2)cc1 (stereo not drawn)	-1%	-5%	-10%	18%	?	88%
C=C1C(=O)OC2C1CCC(C)=C1C(=O)C3OC3(C)C12 (stereo not drawn)	/	-36%	/	/	8.9µM*	7%
O=C(Nc1cccc(-c2nc3ccccc3o2)c1)c1ccc(-c2ccc(Br)cc2)o1	/	-24%	/	/	11%	35%
O=C(C[n+]1cccc2cccc(O)c21)c1ccccc1	/	/	/	/	4%	-6%
COc1cccc(CNc2ccc3nc(-c4ccc(N)cc4)c(OC)n3n2)c1	/	38µM*!	/	/	/	/
CCOc1ccccc1N1C(=O)CC(Sc2n[nH]c(-c3ccccc3)n2)C1=O (stereo not drawn)	-1%	?	-1%	-1%	1µM*	7%[57.1 µM]
O=C(NCc1ccco1)c1cccc(NC(=O)c2ccco2)c1	-2%	-14%	16%	1%	50µM*	2%
Cc1ccc2oc(-c3ccc(C)c(NC(=O)COc4ccc(Cl)cc4)c3)nc2c1	/	/	/	/	15%	6%
COc1ccc(-n2cccc2/C=C/[N+](=O)[O-])cc1	/	?	5%	2%	10µM*	3%
CCOc1cccc(C2C=C(c3ccc4c(c3)OCO4)NC(c3ccccc3Cl)N2)c1O (stereo not drawn)	/	-5%	/	/	-7%	-1%
COCCn1c(C)cc(O)c(C(c2cccc(F)c2)N2CCN(c3ccccc3)CC2)c1=O (stereo not drawn)	/	14%	/	/	?	8%[57.1 µM]
CCCCN(C(=O)Cn1ncc(Cl)c(Cl)c1=O)c1c(N)n(CC(C)C)c(=O)[nH]c1=O	2%	-10%[11.4 µM]	3%	3%	56µM*	-12%
CCCN1C(=O)S/C(=C\c2ccc(N3CCOCC3)cc2C)C1=O	-1%	/	-7%	-1%	/	/
COc1ccc(C(C[N+](=O)[O-])c2c(-c3ccccc3)cc3ccccn23)cc1 (stereo not drawn)	6%	?	25%	6%	?	1%[57.1 µM]
COC(=O)c1c(C)oc(C)c1S(=O)(=O)N(C)C1CCCCC1	-2%	29%	-1%	5%	16µM*	1%
CC(=O)Nc1ccc(/C=C/C(=O)c2ccc(-n3nncc3-c3ccccc3)cc2)cc1	/	-44%	/	/	-2%	-6%
O=C(c1ccccc1)C(CN1CCCCC1)c1ccccc1 (stereo not drawn)	/	?	/	/	25µM*	4%
Cc1ccc(S(=O)(=O)C(CNS(=O)(=O)c2ccc(F)c(C)c2)c2cccs2)cc1 (stereo not drawn)	/	-23%	/	/	?	-4%[57.1 µM]
Cc1ccccc1NC(=S)NC(=O)c1cncc(Br)c1	2%	-12%	-11%	-5%	13µM*	-11%
SMILES	GALK inhibitor	RGS4 inh	Eya2 inh	USP2a block	rTrxR1 inhibitor	TrxR1 substrate
CN(C)c1ccc(/C=C/c2ccnc3c(Cl)cccc23)cc1	/	/	/	/	-7%	-7%
Cc1ccccc1Oc1cc(-n2ncc(Cl)c(Cl)c2=O)ncn1	-6%	?	7%	1%	0.79µM*	3%
CC(C)(C)n1ncc2c(=O)n(Cc3cccc(OC(F)F)c3)cnc21	/	/	/	/	15%	-4%
O=C1Nc2cccnc2N(C(=O)CCl)c2ccccc21	2%	-3%	-5%	0%	13µM*	-5%
CCC(C)NC(=O)c1ccc2nc(-c3ccco3)c(-c3ccco3)nc2c1 (stereo not drawn)	/	?	/	/	2.8µM*	-10%
O=C(C[n+]1ccccc1Cl)c1cccc([N+](=O)[O-])c1	/	/	/	/	-15%	-4%
CCOC(=O)c1c(NC(=O)c2nc(SCC)ncc2Cl)sc(C(C)=O)c1C	/	13%	/	/	22%	-1%
Cc1ccc(C(=O)C[n+]2cccc3cccc(O)c32)cc1	/	/	/	/	2%	3%
CN(C)c1ccc(-c2cc(C3C4C=CCCC4(C)C(=O)N3Cc3ccccc3)ccc2F)cc1 (stereo not drawn)	/	1%	/	/	11%	30%
O=c1[nH]c(SCc2ccccc2)ncc1S(=O)(=O)c1ccccc1	/	0%	/	/	9%	0%
CC(=O)Nc1ccn(C2OC(C(COC(C)=O)NC(=O)C(C)NC(=O)OC(C)(C)C)C(OC(C)=O)C2OC(C)=O)c(=O)n1 (stereo not drawn)	/	-16%	/	/	13%[57.1 µM]	-1%
CC(=O)NC1=C(NC2CCS(=O)(=O)C2)C(=O)c2ccccc2C1=O (stereo not drawn)	-1%	-46%	2%	1%	?	-17%
O=[N+]([O-])c1c(Nc2ccccc2O)cc(Cl)c2nonc12	-3%	?	0%	-3%	0.71µM*	-1%
NC(=O)c1c(N)sc2c1CCCCC2	0%	-52%	9%	5%	-22%	-1%
COc1ccc(C2(CNC(=O)c3cc(OC)c(OC)c(OC)c3)CCCC2)cc1OC	/	-4%	/	/	13%	1%
O=C(Cn1cnc2ccccc2c1=O)NC1CCS(=O)(=O)C1 (stereo not drawn)	/	27%	2%	2%	12%	10%[57.1 µM]
O=C(O)c1cccc(N2C(=O)c3cc([N+](=O)[O-])cc4cc([N+](=O)[O-])cc(c34)C2=O)c1	4%	-8%	-4%	1%	11µM*	-17%
COc1ccc(Cl)cc1NC(=O)CSc1cn(CC(=O)N2CCCCCC2)c2ccccc12	/	2%	/	/	32%	-1%
O=C(Nc1cccc(C(F)(F)F)c1)c1ccc2nc(-c3ccco3)c(-c3ccco3)nc2c1	-3%	?	0%	-6%	5µM*	-5%
Nc1ccc(-c2ccc(C(=O)O)s2)cn1	2%	9%	-14%	-5%	16µM*	i
Cc1cccc(N(Cc2ccccc2)C(=O)CCl)c1	2%	-4%	-11%	1%	8.9µM*	-11%[57.1 µM]
CCOC(=O)c1ccc(NC(=O)c2nc(S(=O)(=O)Cc3ccccc3)ncc2Cl)cc1	-1%	?	2%	1%	6.3µM*	6%
O=C(CCS(=O)(=O)c1cccc2nonc12)Nc1c(F)cccc1F	/	6%	/	/	32µM*	10%[2.29 µM]
N#C/C(=C\c1ccc(O)c(O)c1)C(=O)NCCc1ccccc1	/	19µM*!	9%	1%	?	5%[57.1 µM]
Cc1ccc(-c2nc(CS(=O)(=O)CC(=O)N3CCN(C)CC3)c(C)o2)cc1	3%	-23%	-5%	5%	18%	1%
O=C(COC(=O)/C=C/c1ccco1)NC1CCCCC1	/	?	-2%	1%	50µM*	-12%
O=C1C(Cl)=C(NCCN2CCCCC2)C(=O)c2ccccc21	-2%	8%	9%	0%	11µM*	4%
